Laboratory results published in PubChem BioAssay.
For some assays here: Measured potencies and affinities stand elsewhere. The source made the active and inactive calls. Unless noted, how the calls were made is not given here.

Columns and labels:
[1] = antimalarial activity against Dd2 strain (AID 2302;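 active means growth inhibition above 50% at the single 2 µM test dose, taken to imply half-maximal potency below 2 µM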;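 further: 0% = DMSO untreated growth and 100% = chloroquine plus artemisinin killed control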); details: P. falciparum Dd2 in RBCs, LDH growth readout, 72 h; at 2 µM; active compounds read high
[2] = human hepatoma cell viability loss – ATP luminescence, cytotoxicity control for P. falciparum antimalarial project, primary screen (AID 2303;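 active means inhibition above 50%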;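 further: 0% = DMSO wells and 100% = digitonin-killed cells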); details: HepG2 viability, 24-48 h, at 10 µM, active compounds read high
[3] = target: L-lactate dehydrogenase (Plasmodium falciparum (isolate CDC / Honduras)) (UniProt Q27743); assay: PfLDH activity inhibition – cell lysate, 3D7 strain, counter-screen for P. falciparum growth inhibition project (AID 2304);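 further: 0% = vehicle and 100% = reference inhibitor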; details: P. falciparum 3D7 crude extract, LDH APAD/NBT absorbance; at 2 µM; active compounds read high
[4] = inhibition of 3D7 malaria parasite growth – strain 3D7 (AID 2306);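 further: 0% = DMSO wells and 100% = chloroquine plus artemisinin control wells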; details: P. falciparum 3D7 erythrocytic growth, LDH absorbance, 72 h; at 2 µM; active compounds read high
[5] = target: Calcium-dependent protein kinase 1 (Plasmodium falciparum (isolate 3D7)) (UniProt P62344); assay: PfCDPK1 kinase inhibitors, biochemical, TCAMS library (AID 1159585; cut-off not given, nearly all actives have IC50 up to about 0.98 µM;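 further: inhibitors leave more ATP so luminescence rises with inhibition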); details: recombinant PfCDPK1, Kinase-Glo ATP depletion luminescence
[6] = target: Plasmodium falciparum protein kinase 6 (PK6, PF3D7_1337100) (UniProt Q8IDW1); assay: PfPK6 kinase inhibitors, biochemical, TCAMS library (AID 1159586); details: recombinant PfPK6, Kinase-Glo ATP depletion luminescence
[7] = target: Protein kinase 7 (PK7), Plasmodium falciparum 3D7 (PF3D7_0213400) (UniProt Q7YTF7); assay: inhibition of Plasmodium PK7 catalytic activity – biochemical, TCAMS antimalarial set, Kinase-Glo luminescence (AID 1159587); details: recombinant PfPK7, Kinase-Glo ATP depletion luminescence
[8] = target: Calcium-dependent protein kinase 4 (Plasmodium falciparum (isolate 3D7)) (UniProt Q8IBS5); assay: PfCDPK4 kinase inhibitors, biochemical, TCAMS library (AID 1159588; cut-off not given, nearly all actives have IC50 up to about 0.91 µM); details: recombinant PfCDPK4, Kinase-Glo ATP depletion luminescence
Chain of Calcium-dependent protein kinase 4 (Plasmodium falciparum (isolate 3D7)) (Q8IBS5 whole entry, looked up): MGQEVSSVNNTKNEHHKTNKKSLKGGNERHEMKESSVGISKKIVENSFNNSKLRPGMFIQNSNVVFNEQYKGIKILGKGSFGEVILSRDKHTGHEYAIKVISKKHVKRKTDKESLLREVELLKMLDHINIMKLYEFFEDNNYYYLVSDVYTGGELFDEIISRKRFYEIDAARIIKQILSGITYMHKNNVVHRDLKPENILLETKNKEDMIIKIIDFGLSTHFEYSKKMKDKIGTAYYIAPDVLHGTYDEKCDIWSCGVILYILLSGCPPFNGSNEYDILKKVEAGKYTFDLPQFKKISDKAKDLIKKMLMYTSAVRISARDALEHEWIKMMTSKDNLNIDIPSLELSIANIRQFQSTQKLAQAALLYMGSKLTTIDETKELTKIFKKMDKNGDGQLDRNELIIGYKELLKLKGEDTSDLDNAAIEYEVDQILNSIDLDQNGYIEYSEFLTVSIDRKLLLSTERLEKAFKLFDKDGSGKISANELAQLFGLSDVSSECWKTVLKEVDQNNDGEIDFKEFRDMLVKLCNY

Chain of L-lactate dehydrogenase (Plasmodium falciparum (isolate CDC / Honduras)) (Q27743 whole entry, looked up): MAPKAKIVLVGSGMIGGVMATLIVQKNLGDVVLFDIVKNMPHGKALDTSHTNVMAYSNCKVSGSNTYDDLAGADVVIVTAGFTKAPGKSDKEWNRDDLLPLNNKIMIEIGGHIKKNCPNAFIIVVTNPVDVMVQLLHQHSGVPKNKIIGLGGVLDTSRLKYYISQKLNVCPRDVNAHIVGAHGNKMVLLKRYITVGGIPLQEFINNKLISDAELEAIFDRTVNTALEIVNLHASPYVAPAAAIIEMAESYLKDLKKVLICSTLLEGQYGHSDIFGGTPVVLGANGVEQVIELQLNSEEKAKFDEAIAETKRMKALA
Chain of Calcium-dependent protein kinase 1 (Plasmodium falciparum (isolate 3D7)) (P62344 whole entry, looked up): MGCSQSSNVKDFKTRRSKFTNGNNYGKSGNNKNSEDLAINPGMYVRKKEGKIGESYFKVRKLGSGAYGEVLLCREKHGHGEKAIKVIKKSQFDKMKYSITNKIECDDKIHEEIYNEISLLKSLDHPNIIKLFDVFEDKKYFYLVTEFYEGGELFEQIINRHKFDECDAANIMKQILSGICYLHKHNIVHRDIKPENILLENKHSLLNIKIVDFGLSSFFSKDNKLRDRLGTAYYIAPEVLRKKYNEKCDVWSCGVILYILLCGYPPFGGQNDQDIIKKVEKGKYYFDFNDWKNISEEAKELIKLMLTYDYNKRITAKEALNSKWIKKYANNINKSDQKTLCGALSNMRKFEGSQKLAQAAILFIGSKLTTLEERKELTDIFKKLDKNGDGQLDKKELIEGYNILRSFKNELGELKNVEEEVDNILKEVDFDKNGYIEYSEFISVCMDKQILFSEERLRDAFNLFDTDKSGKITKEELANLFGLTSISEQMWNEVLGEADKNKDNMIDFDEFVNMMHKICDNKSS
Chain of Protein kinase 7 (PK7), Plasmodium falciparum 3D7 (PF3D7_0213400) (Q7YTF7 1-343): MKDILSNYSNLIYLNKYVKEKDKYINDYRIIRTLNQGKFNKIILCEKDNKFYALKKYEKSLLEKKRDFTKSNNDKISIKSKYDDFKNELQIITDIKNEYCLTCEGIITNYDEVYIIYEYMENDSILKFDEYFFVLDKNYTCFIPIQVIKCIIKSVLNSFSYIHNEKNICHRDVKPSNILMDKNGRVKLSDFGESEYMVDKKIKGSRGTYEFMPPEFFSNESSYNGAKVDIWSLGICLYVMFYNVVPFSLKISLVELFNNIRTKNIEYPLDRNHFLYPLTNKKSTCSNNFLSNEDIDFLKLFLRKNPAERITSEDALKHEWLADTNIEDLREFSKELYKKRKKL
Chain of Plasmodium falciparum protein kinase 6 (PK6, PF3D7_1337100) (Q8IDW1 1-305): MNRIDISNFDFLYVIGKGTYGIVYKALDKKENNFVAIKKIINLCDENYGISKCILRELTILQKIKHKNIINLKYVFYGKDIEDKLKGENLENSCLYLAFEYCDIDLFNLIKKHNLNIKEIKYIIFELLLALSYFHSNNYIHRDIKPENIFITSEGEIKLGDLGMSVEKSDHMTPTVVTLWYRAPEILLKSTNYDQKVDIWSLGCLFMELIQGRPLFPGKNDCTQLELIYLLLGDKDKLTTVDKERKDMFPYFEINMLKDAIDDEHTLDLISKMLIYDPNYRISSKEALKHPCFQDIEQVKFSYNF

CCCc1cc(Cc2cnc(N)nc2N)cc(CC)c1OC
inactive: growth inhibition [1] 1% | inhibition [2] 4% | inhibition [3] -7% | outcome [5] | outcome [6] | outcome [7] | outcome [8]
active: growth inhibition [4] 97%

C=CCc1cc(OC)ccc1OCCCOc1c(C)nc(N)nc1N
active: growth inhibition [1] 97% | inhibition [2] 67% | growth inhibition [4] 92%
inactive: inhibition [3] -2% | outcome [5] | outcome [6] | outcome [7] | outcome [8]

CC(C)c1cn2c3c(cc(C(=O)N[C@@H](Cc4ccccc4)[C@H](O)CNC4CCCCC4)cc13)N(C)S(=O)(=O)CC2
inactive: inhibition [2] 9% | inhibition [3] 0% | outcome [5] | outcome [6] | outcome [7] | outcome [8]
active: growth inhibition [1] 99% | growth inhibition [4] 98%

COc1ccc(C=Cc2cc(N)c3ccccc3n2)cc1
inactive: growth inhibition [1] 16% | inhibition [2] 38% | inhibition [3] 5% | outcome [5] | outcome [6] | outcome [7] | outcome [8]
active: growth inhibition [4] 93%

CN(C)CCCNC(=O)c1ccccc1Sc1ccccc1C#N
inactive: growth inhibition [1] 3% | inhibition [2] 11% | inhibition [3] 2% | outcome [5] | outcome [6] | outcome [7] | outcome [8]
active: growth inhibition [4] 89%

CCOc1cc(C)ccc1N1CCN(CCCCNC(=O)c2ccc(NC(=O)c3ccc(Cl)cc3)cc2)CC1
active: growth inhibition [4] 100%
inactive: growth inhibition [1] 46% | inhibition [2] 19% | inhibition [3] -5% | outcome [5] | outcome [6] | outcome [7] | outcome [8]

Cn1cnc2nc(NCCc3ccccc3)nc(NCc3cccc4ccccc34)c21
inactive: inhibition [2] 16% | inhibition [3] -2% | outcome [5] | outcome [6] | outcome [7] | outcome [8]
active: growth inhibition [1] 98% | growth inhibition [4] 95%

COc1c(C=NNc2nc(Nc3ccccc3)nc(Nc3ccccc3)n2)ccc(Br)c1O
active: inhibition [2] 63% | growth inhibition [4] 98%
inactive: growth inhibition [1] 37% | inhibition [3] 5% | outcome [5] | outcome [6] | outcome [7] | outcome [8]

CCC1(CC)N=C(N)N=C(N)C1c1ccc(Cl)c(Cl)c1 (stereo not given)
inactive: growth inhibition [1] 20% | inhibition [2] -16% | inhibition [3] 7% | outcome [5] | outcome [6] | outcome [7] | outcome [8]
active: growth inhibition [4] 98%

Cc1cc(Cl)c(S(=O)(=O)NC2CCCC2)cc1OCC(=O)NC1CCCCC1
active: growth inhibition [1] 91% | growth inhibition [4] 97%
inactive: inhibition [2] 19% | inhibition [3] -6% | outcome [5] | outcome [6] | outcome [7] | outcome [8]

CN(C)c1cc(NC(=O)Nc2ccccc2)c2ccccc2n1
active: growth inhibition [1] 98% | growth inhibition [4] 101%
inactive: inhibition [2] 11% | inhibition [3] -5% | outcome [5] | outcome [6] | outcome [7] | outcome [8]

COc1ccccc1-c1ccc(C(=O)NCC2CCCN(Cc3cccc(C(F)(F)F)c3)C2)s1 (stereo not given)
inactive: growth inhibition [1] 37% | inhibition [2] 18% | inhibition [3] 3% | outcome [5] | outcome [6] | outcome [7] | outcome [8]
active: growth inhibition [4] 81%

O=C(/C=C/c1ccc2ccccc2c1)NCC1(c2ccc(-c3ccccc3)cc2)CCOCC1
active: growth inhibition [4] 95%
inactive: growth inhibition [1] 34% | inhibition [2] 9% | inhibition [3] 0% | outcome [5] | outcome [6] | outcome [7] | outcome [8]

N#Cc1ccccc1N1CCN(C2CCC(NC(=O)c3n[nH]c4cc(C(F)(F)F)ccc34)CC2)CC1 (stereo not given)
inactive: growth inhibition [1] 34% | inhibition [2] 15% | inhibition [3] -4% | outcome [5] | outcome [6] | outcome [7] | outcome [8]
active: growth inhibition [4] 84%

COc1ccc(C2CCN(CCCCNC(=O)c3ccc(NC(=O)c4ccc(Cl)cc4)cc3)CC2)c(OC)c1
active: growth inhibition [1] 95% | growth inhibition [4] 101%
inactive: inhibition [2] 32% | inhibition [3] 0% | outcome [5] | outcome [6] | outcome [7] | outcome [8]

CCN(CC)CCNc1ccnc2[nH]c3ccc([N+](=O)[O-])cc3c12
inactive: inhibition [2] 6% | inhibition [3] -4% | outcome [5] | outcome [6] | outcome [7] | outcome [8]
active: growth inhibition [1] 76% | growth inhibition [4] 100%

Cc1cc(NCCc2ccccc2)nc(/N=C(\N)Nc2cccc([N+](=O)[O-])c2)n1
active: growth inhibition [1] 101% | growth inhibition [4] 102%
inactive: inhibition [2] 21% | inhibition [3] -2% | outcome [5] | outcome [6] | outcome [7] | outcome [8]

COc1ccc2c(NN=Cc3ccncc3)ccnc2c1
active: growth inhibition [4] 95%
inactive: growth inhibition [1] 6% | inhibition [2] -12% | inhibition [3] -3% | outcome [5] | outcome [6] | outcome [7] | outcome [8]

COc1ccc(N2CCN(CCCOc3ccc(NC(=O)c4cc(Cl)cc(Cl)c4)cc3)CC2)c(OC)c1
inactive: growth inhibition [1] 41% | inhibition [2] 38% | inhibition [3] 2% | outcome [5] | outcome [6] | outcome [7] | outcome [8]
active: growth inhibition [4] 100%

O=c1cc(NCCCNCc2cccc(Oc3ccccc3)c2)[nH]c2ccccc12
inactive: inhibition [2] -4% | inhibition [3] -1% | outcome [5] | outcome [6] | outcome [7] | outcome [8]
active: growth inhibition [1] 67% | growth inhibition [4] 93%

O=C(NC1CCC(N2CCN(c3cccc4[nH]ccc34)CC2)CC1)c1cc2cccnc2[nH]1 (stereo not given)
inactive: inhibition [2] 9% | inhibition [3] -2% | outcome [5] | outcome [6] | outcome [7] | outcome [8]
active: growth inhibition [1] 85% | growth inhibition [4] 99%

S=C(NN=Cc1ccccn1)NC1C[C@H]2C=C[C@@H]1C2 (stereo not given in full)
active: growth inhibition [1] 96% | inhibition [2] 51% | growth inhibition [4] 99%
inactive: inhibition [3] -2% | outcome [5] | outcome [6] | outcome [7] | outcome [8]

NC(=O)C1Cc2ccccc2CN1CC(=O)Nc1ccccc1Sc1ccccc1 (stereo not given)
inactive: inhibition [2] 5% | inhibition [3] 3% | outcome [5] | outcome [6] | outcome [7] | outcome [8]
active: growth inhibition [1] 99% | growth inhibition [4] 100%

CCN(CCCN1CCCCC1)c1cc(C)nc(Nc2ccc(Cl)cc2)n1
inactive: inhibition [2] 23% | inhibition [3] -2% | outcome [5] | outcome [6] | outcome [7] | outcome [8]
active: growth inhibition [1] 82% | growth inhibition [4] 101%

CC(=O)Nc1sc(C)c(C)c1CN1CCc2ccccc2C1
active: growth inhibition [1] 94% | growth inhibition [4] 93%
inactive: inhibition [2] -8% | inhibition [3] 1% | outcome [5] | outcome [6] | outcome [7] | outcome [8]

c1cncc(CCNCc2cccc(-c3ccc(-c4nc5ccccc5[nH]4)s3)c2)c1
inactive: inhibition [2] 8% | inhibition [3] -1% | outcome [5] | outcome [6] | outcome [7] | outcome [8]
active: growth inhibition [1] 97% | growth inhibition [4] 100%

CN(C)CCCN1CCN(Cc2ccc(-c3ccc(-c4nc5ccccc5[nH]4)s3)cc2)CC1
inactive: inhibition [2] 19% | inhibition [3] 4% | outcome [5] | outcome [6] | outcome [7] | outcome [8]
active: growth inhibition [1] 100% | growth inhibition [4] 102%

FC(F)(F)Oc1cccc(CNc2noc(-c3sccc3Br)n2)c1
inactive: inhibition [2] 0% | inhibition [3] -3% | outcome [5] | outcome [6] | outcome [7] | outcome [8]
active: growth inhibition [1] 97% | growth inhibition [4] 100%

Cc1nc(N=C(N)N)nc2cc3c(cc12)CCC3
active: growth inhibition [1] 58% | growth inhibition [4] 90%
inactive: inhibition [2] 17% | inhibition [3] 5% | outcome [5] | outcome [6] | outcome [7] | outcome [8]

Cc1cc(NCCc2ccccc2)nc(/N=C(\N)Nc2ccc(Cl)cc2)n1
inactive: inhibition [2] 7% | inhibition [3] 4% | outcome [5] | outcome [6] | outcome [7] | outcome [8]
active: growth inhibition [1] 100% | growth inhibition [4] 102%

CSC1=NC(=Nc2c(C)cccc2C)C2(CCCCC2)N1c1ccccc1Cl
active: growth inhibition [1] 57% | growth inhibition [4] 95%
inactive: inhibition [2] 22% | inhibition [3] -6% | outcome [5] | outcome [6] | outcome [7] | outcome [8]

N=c1ccn(CC(=NO)c2ccc(Cl)c(Cl)c2)cc1
active: growth inhibition [1] 81% | growth inhibition [4] 87%
inactive: inhibition [2] 23% | inhibition [3] -2% | outcome [5] | outcome [6] | outcome [7] | outcome [8]

O=C(N[C@H]1CCN(CCc2ccc(O[C@H]3CCNC3)c(F)c2)C1)c1ccc(Cl)c(Cl)c1
inactive: growth inhibition [1] 23% | inhibition [2] 39% | inhibition [3] 2% | outcome [5] | outcome [6] | outcome [7] | outcome [8]
active: growth inhibition [4] 95%

CN(C)CCOc1ccc(-c2cc(-c3ccc(Cl)c(O)c3)c(-c3ccncc3)[nH]2)cc1
active: growth inhibition [1] 92% | inhibition [2] 54% | growth inhibition [4] 98%
inactive: inhibition [3] 5% | outcome [5] | outcome [6] | outcome [7] | outcome [8]

O=c1cc(NCCC(CNCc2ccoc2)NCc2cc(Br)cc(Br)c2)[nH]c2ccccc12 (stereo not given)
inactive: growth inhibition [1] 28% | inhibition [2] -6% | inhibition [3] -1% | outcome [5] | outcome [6] | outcome [7] | outcome [8]
active: growth inhibition [4] 92%

Cc1ccccc1C1CCN(C2CCC(NC(=O)/C=C/c3cc(C(F)(F)F)ccc3F)CC2)CC1 (stereo not given)
inactive: growth inhibition [1] 45% | inhibition [3] -2% | outcome [5] | outcome [6] | outcome [7] | outcome [8]
active: inhibition [2] 56% | growth inhibition [4] 100%

O=C(N[C@@H](CC1CCCCC1)C(=O)NC1CCCCCC1)c1ccc(O)c(-c2ccc(Cl)c(Cl)c2)c1
inactive: inhibition [2] -3% | inhibition [3] -2% | outcome [5] | outcome [6] | outcome [7] | outcome [8]
active: growth inhibition [1] 100% | growth inhibition [4] 99%

Cc1[nH]c(C)c(-c2ccc(Oc3ccc(Cl)cc3)cc2)c(=O)c1Br
active: growth inhibition [1] 96% | growth inhibition [4] 97%
inactive: inhibition [2] 12% | inhibition [3] -4% | outcome [5] | outcome [6] | outcome [7] | outcome [8]

O=C(NCc1ccccc1S(=O)c1ccccc1CO)C(F)(F)F (stereo not given)
inactive: growth inhibition [1] 2% | inhibition [3] 0% | outcome [5] | outcome [6] | outcome [7] | outcome [8]
active: inhibition [2] 50% | growth inhibition [4] 98%

CCNc1cc(C(=O)N[C@@H](Cc2ccccc2)[C@H](O)CNC23CCC(CC2)CC3)cc(N2CCCCS2(=O)=O)c1
active: growth inhibition [1] 98% | growth inhibition [4] 99%
inactive: inhibition [2] 10% | inhibition [3] 4% | outcome [5] | outcome [6] | outcome [7] | outcome [8]
